# Source: the supplement of paper PMC5662767
# Values joined by “and” are separate entries in the source; they are usually repeats but may differ in a detail not shown here. Identical values can stand only once.
# System: Drosophila S2 cl14 SmoIP sensor cells
# Experiment: normalized SmoIP GFP fluorescence (untreated unstimulated = 0%, untreated Hh-stimulated = 100%); higher = more Smo activation sensor fluorescence
# Conditions: compound concentration: 2 uM, 24 h
# [1] = stimulation: Hh conditioned medium (+Hh)
# [2] = stimulation: mock conditioned medium (-Hh)
# 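Also: flow cytometry read-out as median GFP intensity of gated cells, compounds added 30 min before Hh-conditioned or mock medium, mock-treated cells serving as unstimulated baseline.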
Compound,normalized SmoIP GFP fluorescence [1],normalized SmoIP GFP fluorescence [2]
CC(=O)Nc1ccc(C(=O)Nc2ccccc2N)cc1 [ci994-tacedinaline],129%,-4.13%
O=C(C=Cc1ccccc1)NC(NC(=S)Nc1ccc(Cl)cc1)C(Cl)(Cl)Cl (stereo unspecified),88.1%,-1.13%
Cc1ncc(-c2ccnc(Nc3ccc(S(C)(=O)=O)cc3)n2)n1C(C)C,156%,11.2%
O=C(CCCS)NC1CCN(C(=O)COc2ccc(Cl)cc2Cl)CC1 [k-ras-g12c-inhibitor-6],113%,-2.82%
CS(=O)(=O)CCNCc1ccc(-c2ccc3ncnc(Nc4ccc(OCc5cccc(F)c5)c(Cl)c4)c3c2)o1 [Lapatinib-Ditosylate],253%,9%
Cn1c(=O)c2[nH]cnc2n(C)c1=O [Aminophylline(Truphylline)],98.8%,-6.51%
CC(C)N(CCCNC(=O)Nc1ccc(C(C)(C)C)cc1)C[C@H]1O[C@@H](n2ccc3c(N)ncnc32)[C@H](O)[C@@H]1O,106% and 111%,-4.13% and -1.12%
CN1CCC(CNc2ccc3ncc(-c4cccc(OC(F)(F)F)c4)n3n2)CC1,122%,5.38%
C=CCc1cccc(/C=N/NC(=O)CN2CCN(Cc3ccccc3)CC2)c1O,154%,-5.53%
CCCC(CCC)C(=O)O [Sodium-valproate],110%,-4.68%
CCOc1cc2ncc(C#N)c(Nc3ccc(OCc4ccccn4)c(Cl)c3)c2cc1NC(=O)/C=C/CN(C)C [Neratinib(HKI-272)],105%,-15.6%
COc1cc2ncnc(Nc3ccc(Cl)cc3F)c2cc1OC,99.3%,-4.13%
O=P(O)(O)C(O)(Cn1ccnc1)P(=O)(O)O [Zoledronic-Acid],98.3%,-5.54%
